Experiment [1] in a line: qHTS RealTime-Glo MT Cell Viability Assay in HepG2 cells - 8 hour (AID 1224873). Also: nearly all actives have a fitted effect of over 55% in size. The method in brief: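 Real-time viability: cells seeded at 600 per well together with NanoLuc and cell-permeant prosubstrate, compounds added after 5 h incubation. Luminescence tracked at 0, 8, 16, 24, 32 and 40 h of exposure.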
On the technique in general: Quantitative high-throughput screening tests each substance at several concentrations.

The nature of experiment [2]: qHTS RealTime-Glo MT Cell Viability Assay in HEK293 cells - 40 hour (AID 1224874). Also: potency is read from the fitted curve at half-maximal effect; nearly all actives have a fitted effect of over 50% in size. The note with it: RealTime-Glo luminescence; max response: hits give low values. In short, it runs like this: (§1)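 Real-time viability in HEK293: signal arises when living cells convert a prosubstrate for NanoLuc in the medium, so luminescence tracks viable cell number. Compound (23 nL, DMSO) added 5 h post-seeding; kinetic reads at 0–40 h, 37 C.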

Experiment [3] is described as follows: A CellTox Green Cytotoxicity Assay to monitor cytotoxicity in HEK293 cells - 24 hour (AID 1224875). Also: nearly all actives have a fitted effect of over 45% in size. Also: potency is read from the fitted curve at half-maximal effect. In short, it runs like this: (§2)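 Cells (HEK293, 600/well) and dye reagent are dispensed together. After 5 h at 37 C, 23 nL compound is pinned in. Plates stay at 37 C for 40 h with fluorescence read at 0h, 8h, 16h, 24h, 32h and 40h.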
A short description of experiment [4]: A CellTox Green Cytotoxicity Assay to monitor cytotoxicity in HepG2 cells - 16 hour (AID 1224876). Also: nearly all actives have a fitted effect of over 45% in size. In short, it runs like this: (§3)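 Cells and non-lytic dye reagent are dispensed together (600 HepG2 cells/well) and incubated 5 h before DMSO compound transfer. Kinetic fluorescence is then recorded in the same wells during 40 h at 37 C.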
A short description of experiment [5]: qHTS RealTime-Glo MT Cell Viability Assay in HepG2 cells - 32 hour (AID 1224877). Also: nearly all actives have a fitted effect of over 55% in size. Also: potency is read from the fitted curve at half-maximal effect. In short, it runs like this:
(§4)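 Cells + NanoLuc/prosubstrate dispensed (600 cells/well) → 5 h at 37 C/5% CO2 → compounds in DMSO transferred → 40 h incubation at 37 C, luminescence read at 0, 8, 16, 24, 32, 40 h.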

Experiment [6] in a line: A CellTox Green Cytotoxicity Assay to monitor cytotoxicity in HepG2 cells - 24 hour (AID 1224878). Also: nearly all actives have a fitted effect of over 45% in size. Also: potency is read from the fitted curve at half-maximal effect. The method in brief:
as §3

A short description of experiment [7]: qHTS RealTime-Glo MT Cell Viability Assay in HEK293 cells - 0 hour (AID 1224880). Also: top concentration of the series differs between compounds; nearly all actives have a fitted effect of over 45% in size. In short, it runs like this:
as §1

Experiment [8] is described as follows: A CellTox Green Cytotoxicity Assay to monitor cytotoxicity in HepG2 cells - 0 hour (AID 1224882). Also: nearly all actives have a fitted effect of over 35% in size. In short, it runs like this:
as §3

Experiment [9] in a line: A CellTox Green Cytotoxicity Assay to monitor cytotoxicity in HepG2 cells - 32 hour (AID 1224883). Also: nearly all actives have a fitted effect of over 50% in size. Also: potency is read from the fitted curve at half-maximal effect. The method in brief: as §3
Experiment [10] is described as follows: A CellTox Green Cytotoxicity Assay to monitor cytotoxicity in HEK293 cells - 8 hour (AID 1224884). Also: nearly all actives have a fitted effect of over 35% in size. In short, it runs like this: as §2
Experiment [11] in a line: qHTS RealTime-Glo MT Cell Viability Assay in HepG2 cells - 16 hour (AID 1224885). Also: nearly all actives have a fitted effect of over 50% in size. Also: potency is read from the fitted curve at half-maximal effect. In short, it runs like this:
as §4

Experiment [12] is described as follows: qHTS RealTime-Glo MT Cell Viability Assay in HEK293 cells - 24 hour (AID 1224886). Also: nearly all actives have a fitted effect of over 50% in size. Also: potency is read from the fitted curve at half-maximal effect. The method in brief: (§5)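 Tox21 10K qHTS, HEK293, 600 cells/well, RealTime-Glo reagent co-dispensed with cells; 5 h preincubation, compound by pintool, 37 C, luminescence at 0–40 h.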
A short description of experiment [13]: qHTS RealTime-Glo MT Cell Viability Assay in HEK293 cells - 8 hour (AID 1224887). Also: nearly all actives have a fitted effect of over 50% in size. Also: potency is read from the fitted curve at half-maximal effect. In short, it runs like this:
as §1

The nature of experiment [14]: A CellTox Green Cytotoxicity Assay to monitor cytotoxicity in HEK293 cells - 16 hour (AID 1224888). Also: nearly all actives have a fitted effect of over 35% in size. In short, it runs like this:
as §2

Experiment [15] can be described thus: qHTS RealTime-Glo MT Cell Viability Assay in HepG2 cells - 0 hour (AID 1224889). Also: nearly all actives have a fitted effect of over 50% in size. Also: potency is read from the fitted curve at half-maximal effect. The method in brief:
as §4

Experiment [16] can be described thus: A CellTox Green Cytotoxicity Assay to monitor cytotoxicity in HepG2 cells - 8 hour (AID 1224890). Also: nearly all actives have a fitted effect of over 45% in size. In short, it runs like this: as §3
Experiment [17] is described as follows: A CellTox Green Cytotoxicity Assay to monitor cytotoxicity in HepG2 cells - 40 hour (AID 1224879). Also: nearly all actives have a fitted effect of over 40% in size. Also: potency is read from the fitted curve at half-maximal effect. The method in brief: as §3
Experiment [18] in a line: A CellTox Green Cytotoxicity Assay to monitor cytotoxicity in HEK293 cells - 32 hour (AID 1224881). Also: nearly all actives have a fitted effect of over 40% in size. Also: potency is read from the fitted curve at half-maximal effect. The method in brief: as §2
Experiment [19] is described as follows: qHTS RealTime-Glo MT Cell Viability Assay in HEK293 cells - 16 hour (AID 1224872). Also: nearly all actives have a fitted effect of over 50% in size. Also: potency is read from the fitted curve at half-maximal effect. In short, it runs like this:
as §5

Consider 13 molecules from PubChem BioAssay (Tox21).

The structures appear in SMILES notation. A number with no mark means an inactive call. Inconclusive results are not listed. The source made the active and inactive calls. Calls follow the shape of the dose curve; as a rule, active = well fitted curve in the direction sought with a large enough effect in the repeat runs; inconclusive = weak or mixed curves; inactive = no such curve, though single readings can be large; an effect the other way counts as inactive or inconclusive.

Consider `O=C(CCl)Nc1ccccc1`, for which the Potency result in experiment [1], in [3], in experiment [4], in experiment [5], in experiment [6] and in experiment [7] was “inactive” each time. For the same molecule, the Potency entry in experiment [8], in experiment [9], in experiment [10], in experiment [11], in experiment [13] and in experiment [14] was “inactive” in each case. The Potency result in experiment [15] and in [16] was “inactive” throughout. Moreover, the Potency in experiment [2] was 38.9 µM (active); in experiment [12], 43.6 µM (active).

Consider `CC(=O)[O-].CC(=O)[O-].O.O.[Cd+2]`, for which the Potency entry in experiment [1], in experiment [7], in [14], in experiment [15] and in experiment [16] was “inactive” throughout. Moreover, the Potency in experiment [2] is 15.3 µM (active); in experiment [6], 48.3 µM (active); in experiment [17], 27.2 µM (active); in experiment [9], 27.2 µM (active).

`CCOC(=O)c1ccccc1S(=O)(=O)NC(=O)Nc1nc(Cl)cc(OC)n1`: the Potency entry in experiment [1], in [4], in [5], in experiment [6], in experiment [17] and in [8] was “inactive” in each case. Further, the Potency entry in [11], in experiment [15] and in [16] was “inactive” in each case. For the same molecule, the Potency in [18] was 54.9 µM (active).

Turning to `CCN(CC)c1c([N+](=O)[O-])cc(C(F)(F)F)c(N)c1[N+](=O)[O-]`, the Potency is 12.3 µM (active) in experiment [19], 21.9 µM (active) in experiment [2], 17.4 µM (active) in [12] and 6.92 µM (active) in [13]. Besides, the Potency entry in [3], in [7], in [8], in experiment [14] and in experiment [15] was “inactive” in each case.

For `COc1cccc(C(=O)CCN[C@@H](C)[C@H](O)c2ccccc2)c1`, the Potency result in [1], in experiment [4], in experiment [7], in [10], in experiment [15] and in [16] was “inactive” each time. Further, the Potency in experiment [5] was 23.9 µM (active).

As to `CC(C)(C)C(O)/C(=C\c1ccc(Cl)cc1Cl)n1cncn1` (centres undefined), the Potency in [19] was 29.7 µM (active); in [2] it was 26.5 µM (active); in experiment [17], 52.8 µM (active); in experiment [9] it was 59.3 µM (active); in experiment [12], 26.5 µM (active); in [13] it was 47.1 µM (active). Further, the Potency entry in experiment [7], in experiment [8], in experiment [10], in [14], in experiment [15] and in experiment [16] was “inactive” each time.

As to `C=CCC1=C(C)C(OC(=O)C2C(C=C(C)C)C2(C)C)CC1=O` (centres undefined), the Potency in experiment [19] was 20.7 µM (active); in [2], 41.2 µM (active); in experiment [3], 51.9 µM (active); in experiment [18] it was 51.9 µM (active); in experiment [12], 23.2 µM (active); in [13] it was 23.2 µM (active). Moreover, the Potency entry in [5], in experiment [7] and in experiment [15] was “inactive” throughout.

On to `CSCCCN=C=S`, for which the Potency entry in [1], in [3], in experiment [5], in experiment [7], in [18] and in experiment [8] was “inactive” each time. Further, the Potency entry in experiment [10], in [11], in experiment [13], in experiment [14], in experiment [15] and in experiment [16] was “inactive” each time.

With `Nc1ccc(Cl)cc1C(=O)c1ccccc1`, the Potency entry in experiment [1], in [4], in experiment [5], in experiment [6], in experiment [17] and in [7] was “inactive” each time. The Potency entry in experiment [8], in [9], in experiment [11], in [15] and in experiment [16] was “inactive” each time.

As to `O=CC(Br)(Br)Br`, the Potency in [2] is 2.45 µM (active); in experiment [5], 43.5 µM (active); in experiment [6] it was 48.8 µM (active); in [17], 43.5 µM (active); in experiment [9], 38.8 µM (active); in experiment [11], 48.8 µM (active). Further, the Potency in [12] was 2.45 µM (active). Moreover, the Potency result in experiment [7], in experiment [8], in experiment [10], in [13], in experiment [14] and in [15] was “inactive” each time. Besides, the Potency result in experiment [16] was “inactive”.

`O=C(O)COc1nc(Cl)c(Cl)cc1Cl`: the Potency entry in experiment [19], in experiment [1], in experiment [5], in [17], in experiment [7] and in experiment [11] was “inactive” throughout. Further, the Potency result in [12], in experiment [13] and in experiment [15] was “inactive” each time.

Regarding `C[C@]12CC[C@H]3[C@@H](CCC4=CC(=O)CC[C@@]43C)[C@@H]1CC[C@@H]2O`, the Potency result in [1], in experiment [3], in experiment [4], in experiment [5], in experiment [6] and in [7] was “inactive” each time. Besides, the Potency entry in experiment [8], in experiment [9], in [10], in experiment [11], in [13] and in experiment [14] was “inactive” in each case. Further, the Potency result in experiment [16] is “inactive”. Also, the Potency in experiment [2] was 48.6 µM (active); in [12], 54.6 µM (active); in experiment [15], 21.7 µM (active).

On to `CC(C)(C)c1cc([N+](=O)[O-])cc(C(C)(C)C)c1O`, for which the Potency in experiment [2] is 6.92 µM (active). Besides, the Potency result in experiment [3], in experiment [4], in experiment [5], in experiment [7], in experiment [18] and in experiment [10] was “inactive” in each case. Also, the Potency entry in experiment [14], in experiment [15] and in [16] was “inactive” in each case.
